VACV Venus inh = qHTS for Stage-Specific Inhibitors of Vaccinia Orthopoxvirus: Venus Reporter Primary qHTS; Vaccinia virus Venus reporter expression, fluorescence; Potency, µM (highest dose often 36.5 µM), hits mostly inhibitors; 330,000 compounds, 0.46% hits; calls by dose curve; tested in A549 cells; further: nearly all actives have a fitted effect of over 30% in size
VACV mCherry inh = qHTS for Stage-Specific Inhibitors of Vaccinia Orthopoxvirus: mCherry Reporter Primary qHTS | Potency, µM (top dose mostly 36.5 µM), most hits filed as inhibitors | AID 720579, 2013 | Vaccinia virus mCherry reporter infection, fluorescence | 310,000 compounds, 0.63% hits; calls by dose curve; tested in A549 cells; further: nearly all actives have a fitted effect of over 35% in size
AmpC detergent = qHTS Inhibitors of AmpC Beta-Lactamase (assay with detergent); P00811; AmpC hydrolysis of nitrocefin, absorbance 480 nm, 0.01% Triton; Potency, µM (top dose mostly 114 µM), usual class: inhibitors; 370,000 compounds, 0.041% hits; further: nearly all actives have a fitted effect of over 25% in size
Target sequence (P00811 whole entry, looked up): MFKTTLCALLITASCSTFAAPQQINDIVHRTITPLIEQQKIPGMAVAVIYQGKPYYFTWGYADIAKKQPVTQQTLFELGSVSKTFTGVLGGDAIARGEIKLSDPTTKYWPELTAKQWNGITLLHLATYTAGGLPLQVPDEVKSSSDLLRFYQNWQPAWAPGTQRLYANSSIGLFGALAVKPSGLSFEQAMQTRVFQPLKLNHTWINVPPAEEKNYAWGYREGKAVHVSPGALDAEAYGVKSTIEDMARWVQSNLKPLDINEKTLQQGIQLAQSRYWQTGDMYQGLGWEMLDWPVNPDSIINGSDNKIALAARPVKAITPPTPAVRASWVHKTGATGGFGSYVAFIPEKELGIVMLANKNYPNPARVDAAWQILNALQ
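AmpC (5.3 nM in the dispensed reagent) in 20 mM phosphate pH 7.0 with 0.01% (detergent screen) or 0.0001% Triton X-100 was preincubated with compounds for 15 min at room temperature. Nitrocefin was then added from an 800 uM solution, and hydrolysis was followed at 480 nm.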
AmpC inh no detg = qHTS Inhibitors of AmpC Beta-Lactamase (assay without detergent) | AmpC nitrocefin hydrolysis, absorbance 480 nm, 0.0001% Triton | Potency, µM (highest dose often 57.1 µM), usual class: inhibitors | 330,000 compounds, 0.52% hits | AID 485341, 2010; further: nearly all actives have a fitted effect of over 20% in size
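20 mM phosphate pH 7.0 + 0.01% (detergent screen) or 0.0001% Triton X-100; 5.3 nM AmpC reagent; cpd preinc 15 min RT; nitrocefin (800 uM stock) to start; A480 q20 s × 4 min; Activity was normalised to no-enzyme and no-compound control wells.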
A number is an active result; . = inactive; ? = inconclusive; / = not tested or not shown; [ ] = remark or other dose. Rows were chosen to be rich in hits. Some 1.1% of all compounds tested hit in one or more screens of this group. Unless noted, the call rests on the fitted dose curve; in most records, active means well fitted curve in the direction sought with a large enough effect; inconclusive means small, poorly fitted or top-dose-only effect, or another doubt; inactive means no such curve, though single readings can be large; an effect the other way counts as inactive or inconclusive.

SMILES | VACV Venus inh | VACV mCherry inh | AmpC detergent | AmpC inh no detg
Cc1ncc2c(c1CNS(=O)(=O)c1cccs1)CCN(C(=O)/C=C/c1ccc(F)cc1F)C2 | . | . | / | /
Cc1ccccc1C(=O)NC(C)c1nnc2n1CCN(Cc1ccnc3ccccc13)CC2 (stereo not drawn) | . | . | / | /
CCN(CC)c1ccc(Nc2nc(N3CCOCC3)c3ccccc3n2)cc1 | / | / | . | .
O=C(CN1Cc2ccccc2OC(c2ccccc2)C1)NCc1cccnc1 (stereo not drawn) | . | . | / | /
Cc1cnc(-n2ncc(C(=O)NCCc3cccnc3)c2C)nc1-c1cccs1 | . | ? | / | /
COc1cccc(CN2CCC(c3nnc(SCC4CCCO4)n3C)CC2)c1O (stereo not drawn) | . | . | / | /
COc1ccc(C(=O)NNC(=S)NC(=O)C(C)(C)C)cc1 | ? | 4µM | . | .
C/C(=N\NC(=S)Nc1c(C)cccc1C)c1cc2ccccc2o1 | ? | 7.1µM | . | .
CCCCNC(=S)N(C)/N=C/c1sc(N2CCCCC2)nc1-c1cccs1 | / | / | . | 11.2µM
CC(=O)c1ccc(F)c(-c2cc(C)cc3c2OC(CNC(=O)Cc2ccc4c(c2)OCO4)C3)c1 (stereo not drawn) | . | . | / | /
COc1cc(-c2nc(C)cnc2C)cc2c1OCCN(C(=O)Cn1nc(-c3ccccc3)c3ccccc3c1=O)C2 | . | . | / | /
COc1ccc(OC)c(-c2ccnc(-n3ncc(C(=O)N(C)CCO)c3C3CC3)n2)c1 | . | . | / | /
CC12CCC(O)CC1CCC1C2CCC2(C)C(C3=CC(=O)OC3)C(O)CC12O (stereo not drawn) | 1.8µM | 1.3µM | / | /
NC(N)=NS(=O)(=O)c1ccc(NC(=S)NC(=O)c2ccccc2)cc1 | / | / | . | .
CCN1CCN(C(=O)C2CCN(C(=O)Nc3ccccc3)CC2)CC1 | / | / | . | .
COc1ccc(C(=O)NC(=S)NNC(=O)c2ccccc2O)cc1 | ? | 13µM | . | .
c1nc(N2CCCC2)c2[nH]cnc2n1 | . | . | ? | .
C=CC(=O)Nc1cccc(Nc2nc(N[C@H]3CC[C@H](N(C)C)CC3)nc3c2ncn3C(C)C)c1 | 1µM | ? | / | /
CC(C)NC(=S)N/N=C/c1sc(N2CCCCC2)nc1-c1cccs1 | . | . | . | .
COC(=O)C1C=CC(OC2OC(COC(C)=O)C(OC(C)=O)C(OC(C)=O)C2OC(C)=O)n2c(=O)n(-c3ccccc3)c(=O)n21 (stereo not drawn) | ? | 10µM | / | /
COc1ccc(/C=N\N=C(N)N)cc1 | . | . | . | .
CO/C=C\C=C/c1nnn(-c2ccc(Cl)cc2)n1 | . | . | . | 11µM
CCCC[C@H](CN[C@@H](CNC)[C@H](C)CC)NCCC12CCC(CC1)C2 | 22µM | 22µM | . | .
CN(C(=O)c1cccc(NC(=O)Cc2ccc(NC(=O)C3CCCN(C(=O)CCc4ccccc4)C3)cc2)c1)C1CCCC1 (stereo not drawn) | ? | 16µM | / | /
N#C/C(=C/c1cccc(O)c1)C(=O)NCc1ccc(Cl)cc1 | . | . | . | 20µM
SMILES | VACV Venus inh | VACV mCherry inh | AmpC detergent | AmpC inh no detg
O=C(O)C#CC(=O)O | . | . | / | /
Nc1cc(-c2ccc(Br)cc2)nn1S(=O)(=O)c1cccc2nsnc12 | ? | ? | ? | .
CN(C)CCNC(=O)/C(=C/c1ccc(-c2ccc(Cl)cc2Cl)o1)NC(=O)c1ccccc1 | 11µM | ? | . | .
COc1ccccc1N/C(N)=N/c1nc(CSc2ccc(C)cc2)cc(=O)[nH]1 | . | ? | ? | 14µM
CCn1c(CCNC(=O)c2ccc(F)cc2)nc2ccccc21 | . | . | . | .
CCCCCCCCCC[n+]1ccc(/C=C/c2ccc(N(C)C)cc2)c2ccccc21 | / | . | / | /
COc1ccc(OC)c(-c2cc(Cl)c3c(c2)CC(CNC(=O)c2coc4c2C(=O)CCC4)O3)c1 (stereo not drawn) | . | . | / | /
CC(C)c1ccc(Nc2c(-c3ccccn3)nc3ccccn23)cc1 | ? | 11µM | . | /
C/C(=N\NS(=O)(=O)c1ccccc1)c1ccccc1 | . | . | . | .
COc1cc(/C=C2/SC(=Nc3ccc(O)cc3)NC2=O)ccc1O | . | 13µM | . | ?
CNC1=C(N(C(C)=O)c2ccc(Br)cc2)C(=O)c2ccccc2C1=O | 5.62µM | ? | ? | .
CN(C)c1ccc(/C=C/c2cc3ccccc3c[n+]2C)cc1 | . | . | / | /
Cc1cccc(NC(=O)CNC(=O)COc2ccc(-c3ccc(C#N)cc3)cc2)c1C | . | . | . | 28µM
N#CC1=C(N)SC(N)=C(C#N)C1c1ccc(C(F)(F)F)cc1 | / | / | . | .
Nc1c(C(O)(C(F)(F)F)C(F)(F)F)cc(C(O)(C(F)(F)F)C(F)(F)F)c2ccccc12 | ? | 11.2µM | ? | .
Cc1ccc(CN2C[C@@H](Sc3nc(C)cc(C)n3)C[C@H]2C(=O)N2CCN(c3ccccc3F)CC2)cc1 | . | . | / | /
O=C(N[C@@H]1c2ccccc2C2(CCN(C(=O)c3ccc4c(c3)OCCO4)CC2)[C@H]1O)c1cccnc1 | . | . | / | /
CO[C@H]1[C@H](NC(=O)c2ccsc2)c2ccccc2C12CCN(Cc1cccn1-c1ccccn1)CC2 | . | . | / | /
NC1=NC[C@@H](CC2CCCCC2)N1CCc1cc(C(F)(F)F)cc(C(F)(F)F)c1 | 10µM | ? | / | .
O=C(N=Nc1c(O)[nH]c2ccccc12)Nc1ccccc1 | . | . | / | /
N/C(=N\NS(=O)(=O)c1ccccc1C(F)(F)F)c1ccccn1 | / | / | . | .
CCOC(=O)[C@]12Cc3cc(OC)ccc3[C@H]1N(C)C(=O)c1cc(OC)ccc12 | . | ? | / | /
C=C1[C@@H](O)[C@@H]2O[C@]3(CC[C@H](/C=C/[C@@H](C)[C@@H]4CC(C)=CC5(O[C@H](C[C@@](C)(O)C(=O)OC)CC[C@H]5O)O4)O3)CC[C@H]2O[C@@H]1[C@@H](O)C[C@H](C)[C@H]1OC2(CCCCO2)CC[C@H]1C (stereo partly drawn) | 1.3µM | 1.3µM | / | .
Cc1ccc2nc(-c3ccccn3)c(Nc3ccccc3C)n2c1 | ? | 6.3µM | . | .
Nc1nn2c(-c3ccccc3)cc(=O)[nH]c2c1N=Nc1ccc(O)cc1 | . | . | . | .
COc1ccc(Cl)cc1C(=O)NCC(c1ccco1)N1CCCC1 (stereo not drawn) | / | / | . | 0.16µM

Assay outcomes deposited in PubChem by National Center for Advancing Translational Sciences (NCATS).
